Results taken from PubChem BioAssay AID493185 (National Center for Advancing Translational Sciences (NCATS), 2011).
Calls of active or inactive are those of the source. The call rests on the fitted dose curve; in most records, active means well fitted activation curve with a large enough effect; inconclusive means small, poorly fitted or top-dose-only effect; inactive means no such curve, though single readings can be large or run the other way.

Test: Counterscreen for Identifying a Potential Treatment of Ataxia-Telangiectasia: Hit Validation; on activation: 0% is about no effect
Settings: cell-free AlphaLISA/AlphaScreen artifact counterscreen, PBS only, no cells; series mostly up to 76.9 µM; activation: at the top concentration
How it was run: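 Without cells, compounds at up to 76.7 uM final were combined with premixed anti-pKAP1/anti-KAP1 AlphaLISA bead reagents, protease inhibitors and lysis buffer; signal read after 6 hr at 25C to flag assay-platform artifacts.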
Potency means the concentration at half of the fitted maximal effect.

| SMILES | activation | Potency |
| --- | --- | --- |
| CN(CCc1ccccn1)C(=O)c1cc(COc2ccc(F)cc2F)on1 | 5.26% (inactive) | – |
| Cc1ccc2c(c1)sc(=NC(=O)C1CC1)n2C | 3.28% (inactive) | – |
| COC(=O)Cc1ccc(NC(=S)NCCSc2ccc(Cl)cc2)cc1 | 3.08% (inactive) | – |
| Fc1cccc(Cl)c1/C=C/c1cnc2ccccc2n1 | -13.1% (inactive) | – |
| CCn1c(SCc2cccc(F)c2)nnc1-c1ccncc1 | 6.56% (inactive) | – |
| Cn1cnc([N+](=O)[O-])c1SCCO | 3.01% (inactive) | – |
| CCc1nnc2n1N=C(c1cccc([N+](=O)[O-])c1)CS2 | -16.9% (inactive) | – |
| CCOc1ccc(NC2=CC(=O)CCC2)cc1 | -2.46% (inactive) | – |
| CN(C)c1cc(Nc2ccc(O)cc2)c([N+](=O)[O-])c2nonc12 | 9.23% (inactive) | – |
| NC(=O)c1cc2ccccc2o/c1=N/NC(=O)c1cccc(F)c1 | -3.76% (inactive) | – |
| COc1ccc(OC)c(C2CC(c3ccccc3)=NN2C(=S)Nc2ccccc2)c1 (stereo not given) | -3.76% (inactive) | – |
| CCOC(=O)c1[nH]c(COC(=O)c2ccccc2NC(=O)c2ccco2)c(C(=O)OCC)c1C | -6.56% (inactive) | – |
| CCC(C)NC(=O)c1cn(CCOC)c(=O)c2c1c1ccccc1n2C (stereo not given) | -6.92% (inactive) | – |
| CC(C)CN(CC(C)C)C(=O)c1cc2c(=O)n3ccccc3nc2s1 | 38.5% (inactive) | – |
| Brc1c(C[n+]2ccccc2)nc2ccccn12 | 23.3% (inactive) | – |
| CNC(=O)Cc1csc2ccc(C)cc12 | 3.28% (inactive) | – |
| COc1ccc(NC(=O)C2CC2)cc1OC1CCCC1 | 8.2% (inactive) | – |
| COc1ccc(/C=N/Nc2nc(=O)[nH]nc2C)cc1OC | 3.28% (inactive) | – |
| COc1ccccc1S(=O)(=O)Nc1ccc(-c2nnc3n2CCCCC3)cc1 | -2.46% (inactive) | – |
| COc1ccc(C2(C)CC(C)(C)Nc3ccccc32)cc1 (stereo not given) | -5.74% (inactive) | – |

| SMILES | activation | Potency |
| --- | --- | --- |
| COc1cccc(CN(C)CC(=O)NCc2ccc(F)cc2)c1OC | 2.46% (inactive) | – |
| O=C(N/N=C/c1ccncc1)c1ccc(COc2cccc3cccnc23)cc1 | 18% (inactive) | – |
| CCN(c1ccccc1)S(=O)(=O)c1ccc(Cl)c(C(=O)N(CC2CCCO2)C2CCS(=O)(=O)C2)c1 (stereo not given) | -15.4% (inactive) | – |
| CCN(CC)c1ccc2cc(-c3nc4ccccc4[nH]3)c(=O)oc2c1 | – | 4.63 µM (active) |
| CCOc1ccc(NC2=NCC(=O)N2Cc2cccs2)cc1 | 0% (inactive) | – |
| O=C1CN(C(=O)NCC(=O)N[C@H](C(=O)O)c2ccccc2)c2ccccc2N1 | 9.02% (inactive) | – |
| CC(C)NC(=O)c1ccc(COc2ccc(C(C)(C)C)cc2)o1 | 10.7% (inactive) | – |
| COc1ccc2nc(C)cc(Nc3ccc(C(=O)O)cc3)c2c1 | 11.5% (inactive) | – |
| O=C(c1ccc(F)cc1)N1CCC(c2ccccc2)C1 (stereo not given) | 12.3% (inactive) | – |
| CCOC(=O)C1=C(O)C(=O)N(Cc2ccccc2)C1 | 12% (inactive) | – |
| O=C(Nc1cccc([N+](=O)[O-])c1)N1CCCc2ccccc21 | -14.3% (inactive) | – |
| CCOC(=O)CN(C(=O)CSc1nnc(COc2ccc(OC)cc2)n1CC)c1ccccc1 | 0% (inactive) | – |
| CC(=O)Nc1ccc(NC2=C(Cl)C(=O)c3ccccc3C2=O)cc1 | -32.3% (inactive) | – |
| CCOc1ccc(C(=O)NC(=S)Nc2cccnc2)cc1[N+](=O)[O-] | -6.15% (inactive) | – |
| CC(O)[C@H]1CNC(=O)C(=O)N1CC1(c2ccccc2)CC1 (stereo not given in full) | 4.1% (inactive) | – |
| O=[N+]([O-])c1ccc(F)cc1F | -4.1% (inactive) | – |
| O=C(CN1C(=O)c2cccc([N+](=O)[O-])c2C1=O)NCc1ccccc1 | 8.27% (inactive) | – |
| CC1CC(C)CN(S(=O)(=O)c2ccc(C(=O)NCCCn3ccnc3)cc2)C1 (stereo not given) | -32.8% (inactive) | – |
| CCc1oc(C(=O)OC)cc1CSC(=N)N | -1.54% (inactive) | – |
| COc1ccc(C(=O)CSc2nc3ncccc3[nH]2)cc1OC | -10.8% (inactive) | – |
